According to PubChem BioAssay (Tox21):
Values joined by “and” are separate entries in the source; they are usually repeats but may differ in a detail not shown here. Equal values may be shown once. Inconclusive results are not listed. Entries that show only a call come without a potency. Where a structure was tested more than once in an assay, its records may differ in their call. Active and inactive are the calls of the source. Unless noted, the call rests on the fitted dose curve; in most records, active means well fitted curve in the direction sought with a large enough effect in the repeat runs; inconclusive means weak or mixed curves; inactive means no such curve, though single readings can be large; an effect the other way counts as inactive or inconclusive.

Tests used:
[1] = qHTS assay to identify small molecule agonists of the estrogen receptor alpha (ER-alpha) signaling pathway in the presence of an antagonist - cell viability counter screen (AID 1259386);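 further: series mostly up to about 92 µM; cells exposed to compounds for 22 h at 37 °C before the viability read; nearly all actives have a fitted effect of over 30% in size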
How it was run: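 Cells are starved of estrogens for 5 days in charcoal-stripped serum, seeded for 24hr and co-treated with ICI-182,780 (10.0nM final) and test compounds. After 22hr at 37C, viability is read as CellTiter-Fluor fluorescence.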

[2] = qHTS assay to identify small molecule antagonists of the TGF-beta/Smad signaling pathway - cell viability counter screen (AID 1346824); further: nearly all actives have a fitted effect of over 50% in size
How it was run: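 SBE-bla HEK 293T cells, incubated overnight, then compound plus 0.25 ng/mL TGF-beta1 (stock added) for 5 hr at 37 C. Viability was read in the same wells by CellTiter-Glo luminescence after 30 min at room temperature.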

[3] = qHTS assay to identify small molecule agonists of the TGF-beta/Smad signaling pathway - cell viability counter screen (AID 1346829); further: top concentration of the series differs between compounds; nearly all actives have a fitted effect of over 45% in size
How it was run: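 SBE-bla HEK 293T cells plated overnight, compound exposure 5 hr at 37 C. Viability read in the same wells by CellTiter-Glo luminescence after 30 min at room temperature, following the beta-lactamase read.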

[4] = qHTS assay to identify small molecule agonists of the TGF-beta/Smad signaling pathway (AID 1346859; active means well fitted activation curve with a large enough effect in the signal ratio in the repeat runs, not every such curve was filed as active; the % refers to the signal ratio; further: series mostly up to about 77 µM)
How it was run: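 HEK 293T cells stably carrying a beta-lactamase reporter driven by the Smad binding element were seeded overnight, exposed to DMSO-dissolved compounds for 5 hr at 37 C, 5% CO2, then loaded with FRET substrate for 2 hr at room temperature.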

[5] = target: Thyrotropin-releasing hormone receptor (Homo sapiens) (UniProt P34981); assay: qHTS assay to identify small molecule agonists of the thyrotropin-releasing hormone receptor (TRHR) signaling pathway (AID 1346891; calls by dose curve; further: series mostly up to about 58 µM)
Thyrotropin-releasing hormone receptor (Homo sapiens), sequence (P34981 whole entry, looked up): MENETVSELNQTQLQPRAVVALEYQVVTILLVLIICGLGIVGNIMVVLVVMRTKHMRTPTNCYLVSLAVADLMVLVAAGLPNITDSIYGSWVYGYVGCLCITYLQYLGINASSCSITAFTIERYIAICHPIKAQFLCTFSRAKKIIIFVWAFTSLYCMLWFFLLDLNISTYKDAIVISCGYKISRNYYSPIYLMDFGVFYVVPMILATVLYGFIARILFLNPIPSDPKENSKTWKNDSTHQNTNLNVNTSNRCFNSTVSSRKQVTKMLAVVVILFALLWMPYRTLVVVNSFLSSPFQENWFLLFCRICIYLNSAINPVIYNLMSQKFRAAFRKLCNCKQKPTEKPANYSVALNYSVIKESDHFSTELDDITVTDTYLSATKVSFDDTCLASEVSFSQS
How it was run: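 TRHR-expressing HEK293 cells were plated 18 h at 37 °C/5% CO2, loaded with calcium dye 2 h at 37 °C, then given compound in DMSO; fluorescence was read kinetically for 3 min at 1 s intervals.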

[6] = Caspase-3/7 induction in CHO-K1 cells by small molecules, qHTS cell viability counter screen (AID 1346979); further: nearly all actives have a fitted effect of over 35% in size; further: potency means the concentration at half of the fitted maximal effect
How it was run: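 Wild-type CHO-K1 cells were seeded at 1,500 per well, rested 5hr at 37 C, then exposed to compounds in DMSO. After 16hr, CellTiter-Fluor reagent was added and fluorescence read 1hr later as the viability measure.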

[7] = Caspase-3/7 induction in CHO-K1 cells by small molecules, qHTS assay (AID 1346980); further: nearly all actives have a fitted effect of over 15% in size
How it was run: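 Wild-type CHO-K1 cells exposed to compounds for 17hr at 37 C, 5% CO2. Caspase-3/7 activity then measured by Caspase-Glo 3/7 luminescence after 30min at room temperature.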

[8] = target: Nuclear receptor subfamily 1 group I member 2 (Rattus norvegicus) (UniProt Q9R1A7); assay: Rat pregnane X receptor (rPXR) activation by small molecules, qHTS assay (AID 1346983); conditions: rPXR luciferase reporter cells, One-Glo luminescence, 24 h; max activation: stronger effect = higher value; further: nearly all actives have a fitted effect of over 20% in size
Nuclear receptor subfamily 1 group I member 2 (Rattus norvegicus), sequence (Q9R1A7 whole entry, looked up): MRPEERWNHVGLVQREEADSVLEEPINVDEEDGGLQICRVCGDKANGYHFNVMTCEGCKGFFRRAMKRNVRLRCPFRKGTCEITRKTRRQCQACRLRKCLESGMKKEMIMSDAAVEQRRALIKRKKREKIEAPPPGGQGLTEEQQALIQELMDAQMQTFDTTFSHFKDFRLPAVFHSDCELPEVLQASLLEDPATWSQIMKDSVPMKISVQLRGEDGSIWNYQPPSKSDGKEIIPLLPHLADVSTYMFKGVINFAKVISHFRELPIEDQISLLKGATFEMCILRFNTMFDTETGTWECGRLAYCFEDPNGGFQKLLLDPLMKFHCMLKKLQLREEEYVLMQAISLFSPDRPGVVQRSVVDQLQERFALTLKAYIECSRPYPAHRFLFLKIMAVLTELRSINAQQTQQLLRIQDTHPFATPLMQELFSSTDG
How it was run: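 Cell-based rPXR activation assay: rPXR cells, 2,000 per well, rested 5hr at 37 C, then exposed to compounds in DMSO for 24 hr at 37 C. Luciferase activity read by One-Glo luminescence after 30 min at room temperature.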

[9] = target: Progesterone receptor (Homo sapiens) (UniProt P06401); assay: qHTS assay to identify small molecule agonists of the progesterone receptor (PR) signaling pathway (AID 1346784; calls by dose curve; further: nearly all actives have a fitted effect of over 30% in size)
Progesterone receptor (Homo sapiens), sequence (P06401 whole entry, looked up): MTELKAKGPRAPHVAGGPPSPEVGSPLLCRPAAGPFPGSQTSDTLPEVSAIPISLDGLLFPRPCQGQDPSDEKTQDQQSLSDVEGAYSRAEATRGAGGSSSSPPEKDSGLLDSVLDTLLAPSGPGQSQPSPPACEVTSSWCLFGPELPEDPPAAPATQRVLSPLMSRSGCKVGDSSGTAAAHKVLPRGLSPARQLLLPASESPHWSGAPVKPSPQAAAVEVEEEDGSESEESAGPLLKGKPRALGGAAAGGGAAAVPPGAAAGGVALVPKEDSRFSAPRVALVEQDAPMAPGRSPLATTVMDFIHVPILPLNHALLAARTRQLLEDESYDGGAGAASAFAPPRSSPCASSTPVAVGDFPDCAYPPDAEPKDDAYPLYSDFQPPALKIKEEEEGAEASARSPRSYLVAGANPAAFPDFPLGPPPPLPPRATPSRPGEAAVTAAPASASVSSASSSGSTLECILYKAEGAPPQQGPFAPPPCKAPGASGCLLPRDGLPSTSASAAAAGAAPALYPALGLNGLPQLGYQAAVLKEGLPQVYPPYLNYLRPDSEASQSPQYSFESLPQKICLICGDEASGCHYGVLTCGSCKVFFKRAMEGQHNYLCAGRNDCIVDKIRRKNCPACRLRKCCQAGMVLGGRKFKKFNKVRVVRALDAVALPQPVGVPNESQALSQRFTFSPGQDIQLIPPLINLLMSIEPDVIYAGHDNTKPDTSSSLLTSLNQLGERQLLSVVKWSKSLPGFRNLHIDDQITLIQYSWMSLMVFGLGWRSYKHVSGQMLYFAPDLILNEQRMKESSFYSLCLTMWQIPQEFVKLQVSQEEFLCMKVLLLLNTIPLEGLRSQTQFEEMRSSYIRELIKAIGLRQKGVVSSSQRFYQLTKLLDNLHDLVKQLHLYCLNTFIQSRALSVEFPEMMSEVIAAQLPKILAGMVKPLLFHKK
How it was run: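 PR-UAS-bla HEK 293T cells carrying a UAS-driven beta-lactamase reporter were seeded in medium with 2% charcoal-stripped FBS, preincubated 6 hr at 37C, then exposed to compounds in DMSO for 16 hr; agonism was read by LiveBLAzer B/G FRET fluorescence.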

[10] = qHTS assay to identify small molecule antagonists of the progesterone receptor (PR) signaling pathway - cell viability counter screen (AID 1346798); further: series mostly up to about 92 µM; nearly all actives have a fitted effect of over 50% in size
How it was run: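 PR-UAS-bla HEK293T cells in medium with 2% charcoal-stripped FBS were treated with compounds plus R5020 for 16 hr at 37C. Cell viability was then read by CellTiter-Glo luminescence after 30 min at room temperature in the same wells.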

[11] = target: Thyrotropin-releasing hormone receptor (Homo sapiens) (UniProt P34981); assay: qHTS assay to identify small molecule antagonists of the thyrotropin-releasing hormone receptor (TRHR) signaling pathway (AID 1346877; active means well fitted inhibition curve with a large enough effect in the repeat runs, not every such curve was filed as active; further: series mostly up to about 51 µM)
How it was run: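 Cells (TRHR-HEK293) are plated and kept 18 h at 37 °C/5% CO2. A calcium-sensitive dye is added for 2 h, compound follows for 5 min at room temperature, and TRH is then given at 1 nM final.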

[12] = Human pregnane X receptor (PXR) small molecule agonists, qHTS cell viability counter screen (AID 1346977); further: nearly all actives have a fitted effect of over 50% in size
How it was run: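 PXR-Luc HepG2 cells in medium with 5% charcoal-stripped FBS were pre-incubated 5hr, then exposed to compounds for 24hr at 37C. Viability was read in the same wells by CellTiter-Fluor fluorescence, reagent added after 23hr with a 1hr incubation.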

[13] = Caspase-3/7 induction in HepG2 cells by small molecules, qHTS assay (AID 1346978); further: nearly all actives have a fitted effect of over 15% in size
How it was run: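 Wild-type HepG2 cells, 2,000/well, settled 5 hr at 37 C and 5% CO2, then compound-treated for 17 hr; caspase-3/7 activity read by luminescent Caspase-Glo 3/7 after 30 min at room temperature.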

[14] = target: Nuclear receptor subfamily 1 group I member 2 (Homo sapiens) (UniProt O75469); assay: Human pregnane X receptor (PXR) small molecule agonists, qHTS assay (AID 1346982); further: nearly all actives have a fitted effect of over 35% in size; further: potency means the concentration at half of the fitted maximal effect
Nuclear receptor subfamily 1 group I member 2 (Homo sapiens), sequence (O75469 whole entry, looked up): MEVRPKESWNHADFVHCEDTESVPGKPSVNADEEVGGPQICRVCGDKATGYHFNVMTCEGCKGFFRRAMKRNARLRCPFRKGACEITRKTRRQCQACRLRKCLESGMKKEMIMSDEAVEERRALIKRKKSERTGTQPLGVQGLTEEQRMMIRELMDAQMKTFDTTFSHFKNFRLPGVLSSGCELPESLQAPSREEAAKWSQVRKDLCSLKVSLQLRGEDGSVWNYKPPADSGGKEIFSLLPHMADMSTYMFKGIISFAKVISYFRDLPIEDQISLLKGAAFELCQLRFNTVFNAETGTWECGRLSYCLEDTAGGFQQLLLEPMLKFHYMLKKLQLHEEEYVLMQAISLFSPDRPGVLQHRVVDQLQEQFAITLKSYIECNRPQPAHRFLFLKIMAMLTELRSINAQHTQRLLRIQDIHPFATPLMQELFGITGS
How it was run: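 Agonist mode qHTS: PXR-Luc HepG2 cells plated 5 hr before DMSO-dissolved compounds were pinned in, cultured 24 hr at 37 C, 5% CO2; ONE-Glo luminescence readout.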

[15] = target: Cytochrome P450 2D6 (Homo sapiens) (UniProt P10635); assay: Cytochrome P450 Family 2 Subfamily D Member 6 (CYP2D6) small molecule antagonists: luciferase reporter qHTS assay (AID 1671196); further: nearly all actives have a fitted effect of over 50% in size; further: potency means the concentration at half of the fitted maximal effect
Cytochrome P450 2D6 (Homo sapiens), sequence (P10635 whole entry, looked up): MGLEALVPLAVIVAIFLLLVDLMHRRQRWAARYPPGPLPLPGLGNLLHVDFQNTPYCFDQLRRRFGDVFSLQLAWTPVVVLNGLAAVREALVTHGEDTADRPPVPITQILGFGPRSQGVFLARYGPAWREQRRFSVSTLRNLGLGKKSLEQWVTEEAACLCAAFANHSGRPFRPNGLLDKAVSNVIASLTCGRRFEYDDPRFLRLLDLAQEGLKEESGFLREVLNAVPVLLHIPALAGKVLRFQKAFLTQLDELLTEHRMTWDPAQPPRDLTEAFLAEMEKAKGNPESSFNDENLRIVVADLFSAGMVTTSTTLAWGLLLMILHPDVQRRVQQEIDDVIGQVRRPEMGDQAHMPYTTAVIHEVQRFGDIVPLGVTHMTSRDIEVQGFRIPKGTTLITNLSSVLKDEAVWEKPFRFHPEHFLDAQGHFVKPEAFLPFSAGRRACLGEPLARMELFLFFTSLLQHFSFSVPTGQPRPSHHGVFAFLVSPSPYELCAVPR
How it was run: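 P450-Glo format: CYP2D6 converts a proluciferin substrate to luciferin in an NADPH-driven reaction lasting 1 h at room temperature. Light output, proportional to CYP2D6 activity, reflects interference by test chemicals.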

[16] = Caspase-3/7 induction in HepG2 cells by small molecules, qHTS cell viability counter screen (AID 1346981); further: series mostly up to about 92 µM; nearly all actives have a fitted effect of over 30% in size
How it was run: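 Steps: seed 2,000 HepG2 cells per well; incubate 5 hr at 37 C; pin-add compounds in DMSO; incubate 16 hr; add CellTiter-Fluor; after 1 hr at 37 C and 5% CO2, read fluorescence.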

[17] = target: Nuclear receptor subfamily 1 group I member 2 (Homo sapiens) (UniProt O75469); assay: CYP3A4 induction through human pregnane X receptor (PXR) by small molecules, qHTS assay (AID 1346984); further: nearly all actives have a fitted effect of over 40% in size
How it was run: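 Steps: seed DPX-2 cells, 5 hr at 37C; pin-transfer compounds; 24 hr at 37C; add Luciferin-IPA (3uM final), 3 hr at 37C; add One-Glo, 30 min RT; read luminescence.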

[18] = target: Nuclear receptor subfamily 1 group I member 2 (Homo sapiens) (UniProt O75469); assay: Human pregnane X receptor (PXR) activation by small molecules, qHTS assay (AID 1346985); further: nearly all actives have a fitted effect of over 40% in size
How it was run: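 DPX-2 cells (HepG2 co-transfected with a PXR response element and a CYP3A4-promoter luciferase construct) were seeded at 2,000 per well, rested 5 hr at 37C, then exposed to DMSO-dissolved compounds for 24 hr. Activation was read as luciferase luminescence.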

[19] = qHTS assay to identify small molecule agonists of the progesterone receptor (PR) signaling pathway - cell viability counter screen (AID 1346799; calls by dose curve; further: nearly all actives have a fitted effect of over 45% in size; further: potency means the concentration at half of the fitted maximal effect)
How it was run: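 PR-UAS-bla HEK293T cells, 3,000 per well in medium with 2% charcoal-stripped FBS, were preincubated 6 hr at 37C, then exposed to compounds for 16 hr; viability was read as CellTiter-Glo luminescence after 30 min at room temperature.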

Q: Which Potency [1] does the source give for `C[C@]12CC[C@@H]3c4ccc(O)cc4CC[C@H]3[C@@H]1CC[C@@H]2O` here?
A: inactive

Q: And the Potency [2]?
A: inactive

Q: And the Potency [3]?
A: inactive

Q: What about the outcome [4] of the same compound?
A: inactive

Q: And the Potency [5]?
A: inactive

Q: What about the Potency [6] of the same compound?
A: 61 µM (active) and 61.1 µM (active)

Q: And the Potency [7]?
A: inactive

Q: What about the max activation [8] of the same compound?
A: -1.66% (inactive)

Q: Which Potency [1] does the source give for `Cc1cccc(Nc2ccccc2C(=O)O)c1C` here?
A: inactive

Q: And the Potency [9]?
A: inactive

Q: What about the Potency [10] of the same compound?
A: inactive

Q: And the Potency [2]?
A: inactive

Q: And the Potency [3]?
A: inactive

Q: What about the outcome [4] of the same compound?
A: inactive

Q: And the Potency [11]?
A: inactive

Q: What about the Potency [12] of the same compound?
A: inactive

Q: And the Potency [13]?
A: inactive

Q: And the Potency [6]?
A: inactive

Q: And the Potency [7]?
A: inactive

Q: What about the Potency [14] of the same compound?
A: 48.6 µM (active) and inactive

Q: And the Potency [15]?
A: inactive

Q: Which results are given for `OC[C@H]1O[C@@H]2O[C@H]3[C@H](O)[C@@H](O)[C@@H](O[C@H]4[C@H](O)[C@@H](O)[C@@H](O[C@H]5[C@H](O)[C@@H](O)[C@@H](O[C@H]6[C@H](O)[C@@H](O)[C@@H](O[C@H]7[C@H](O)[C@@H](O)[C@@H](O[C@H]1[C@H](O)[C@H]2O)O[C@@H]7CO)O[C@@H]6CO)O[C@@H]5CO)O[C@@H]4CO)O[C@@H]3CO`?
A: Potency [1]: inactive; Potency [9]: inactive; Potency [10]: inactive; Potency [2]: inactive; Potency [3]: inactive; outcome [4]: inactive; Potency [5]: inactive; Potency [6]: inactive; Potency [7]: inactive; Potency [16]: inactive; Potency [14]: inactive; max activation [8]: -2.41% (inactive); Potency [17]: inactive; Potency [18]: inactive; Potency [15]: inactive

Q: What does the source list for `C1CN(SSN2CCOCC2)CCO1`?
A: Potency [1]: inactive; Potency [9]: inactive; Potency [10]: inactive; Potency [19]: inactive; Potency [3]: inactive; Potency [12]: inactive; Potency [13]: inactive; Potency [6]: 30.3 µM (active) and 48.6 µM (active); Potency [14]: 61.1 µM (active); Potency [15]: 78.9 µM (active) and 31.7 µM (active)

Q: For `CC/C=C\C/C=C\C/C=C\CCCCCCCC(=O)O`, which Potency [1] is on record?
A: inactive

Q: What about the Potency [10] of the same compound?
A: inactive

Q: What about the Potency [2] of the same compound?
A: inactive

Q: And the Potency [3]?
A: inactive

Q: What about the outcome [4] of the same compound?
A: inactive

Q: And the Potency [12]?
A: inactive

Q: And the Potency [13]?
A: inactive

Q: And the Potency [6]?
A: inactive and 61.1 µM (active)

Q: What about the Potency [7] of the same compound?
A: inactive

Q: What about the Potency [16] of the same compound?
A: inactive

Q: And the Potency [14]?
A: inactive and 61.1 µM (active)

Q: And the max activation [8]?
A: -1.32% (inactive)

Q: And the Potency [17]?
A: inactive

Q: And the Potency [18]?
A: inactive

Q: And the Potency [15]?
A: 19.8 µM (active)

Q: For `CC(C)(C)c1cccc(C(C)(C)C)c1O`, which Potency [1] is on record?
A: inactive

Q: And the Potency [9]?
A: inactive

Q: What about the Potency [10] of the same compound?
A: inactive

Q: And the Potency [2]?
A: inactive

Q: What about the Potency [3] of the same compound?
A: inactive

Q: What about the outcome [4] of the same compound?
A: inactive

Q: And the Potency [12]?
A: inactive

Q: What about the Potency [13] of the same compound?
A: inactive

Q: What about the Potency [6] of the same compound?
A: inactive

Q: What about the Potency [7] of the same compound?
A: inactive

Q: What about the Potency [16] of the same compound?
A: inactive

Q: What about the Potency [14] of the same compound?
A: 59.8 µM (active) and inactive

Q: And the Potency [15]?
A: 39 µM (active) and inactive

Q: Which results are given for `COc1ccc(C(=O)c2ccccc2O)c(O)c1`?
A: Potency [1]: inactive; Potency [9]: inactive; Potency [10]: inactive; Potency [2]: inactive; Potency [3]: inactive; outcome [4]: inactive; Potency [11]: inactive; Potency [12]: inactive; Potency [13]: inactive; Potency [6]: inactive; Potency [7]: inactive; Potency [16]: inactive

Q: With `Cc1ccc([N+](=O)[O-])c(C)c1` as the compound, how does the Potency [1] read?
A: inactive

Q: And the Potency [9]?
A: inactive

Q: What about the Potency [19] of the same compound?
A: 19.3 µM (active) and inactive

Q: And the Potency [2]?
A: inactive

Q: And the Potency [3]?
A: inactive

Q: What about the outcome [4] of the same compound?
A: inactive

Q: What about the Potency [11] of the same compound?
A: inactive

Q: And the Potency [5]?
A: inactive

Q: What about the Potency [13] of the same compound?
A: inactive

Q: What about the Potency [6] of the same compound?
A: inactive

Q: And the Potency [7]?
A: inactive

Q: And the Potency [16]?
A: inactive

Q: And the Potency [14]?
A: inactive

Q: And the Potency [15]?
A: inactive

Q: Which Potency [1] does the source give for `ClC/C=C/CCl` here?
A: inactive

Q: And the Potency [9]?
A: inactive

Q: What about the Potency [10] of the same compound?
A: inactive

Q: And the Potency [2]?
A: inactive

Q: What about the Potency [3] of the same compound?
A: inactive

Q: And the outcome [4]?
A: inactive

Q: And the Potency [11]?
A: inactive

Q: And the Potency [13]?
A: inactive

Q: What about the Potency [6] of the same compound?
A: inactive

Q: And the Potency [7]?
A: inactive

Q: What about the Potency [14] of the same compound?
A: inactive
